Data: PubChem BioAssay AID1259415 (National Center for Advancing Translational Sciences (NCATS), 2018)
Screen size: about 410,000 compounds; about 18,000 (4.4%) were called active. About 7% were inconclusive and are not listed. No stated cut-off is given here; in the data, active means activity change below about -60%; inconclusive means no clear call, values can overlap the other calls; inactive means above about -39%. What follows is part of a selection rich in actives, with near analogues and random picks from the rest.

experiment: qHTS Assay for inhibitors of the human cytomegalovirus (HCMV); conditions: HFF cells, HCMV-luciferase reporter, 72 h; at 57.5 µM; hits give low values
From the text: NCGC Assay Overview: Infection with human cytomegalovirus (HCMV) continues to pose significant threats for pregnant women and immunocompromised hosts. HCMV causes serious morbidity and mortality in transplant recipients, and congenital HCMV is the leading infectious cause of mental retardation and deafness in children. In the 1990s, the annual costs associated with the disease burden of congenital CMV were estimated at around $2 billion. A HCMV vaccine is not available yet and HCMV therapies result in intolerable side effects and emergence of drug resistant viruses. […] Towards this goal we have developed and characterized a luciferase HCMV reporter that was initially used in 96 well plates and then optimized to 1536-well plates for utilization in screening of the MLSMR collection, the NGCG diversity collection and the NCGC Pharmaceutical Collection of approved and investigational drugs.
NCGC Assay Protocol Summary:
This is a cell-based assay for HCMV inhibition in HFFs cells. The screening used 2 compound doses and the HCMV-luciferase at MOI of 1 PFU/cell. Cells were treated and infected with HCMV. At 72 h post infection cell lysates were collected and luciferase activity was determined using the Glomax-Multi + Detection System (Promega, Madison, WI). Data were normalized to the controls for basal activity (buffer only) and known HCMV inhibitors Salinmoycin.
1536-well assay protocol for the assay:
(1) Add 3 ul CMV/HFF cell culture. 1000 cells/well in DMEM nirmal media.
(2) Incubate 16 hr at 37C.
(3) Add 23 nl control compound, 10uM of Salinomycin.
(4) Add 23 nl compounds in DMSO solution.
(5) Add 3 ul CMV suspension. Final 1 puf/ul, Virus stock 2000pfu/ul
(6) Incubate 72 hrs at 37C.
(7) Add 4 ul OneGlo Luc Reagent.
(8) Incubate 5 min at room temperature.
On the % scale 0 is the no-effect control and ±100 the full control effect.

Structure (SMILES) | activity change, negative = inhibition
O=C(CNC(=O)COc1ccccc1)NCCc1ccccn1 | 31.2% (inactive)
Cc1cc(S(=O)(=O)N2CCOCC2)ccc1OCC(=O)Nc1cccc(C(F)(F)F)c1 | -13.9% (inactive)
CCC(Oc1ccccc1C)C(=O)Nc1ccc(S(=O)(=O)Nc2cc(C)on2)cc1 (configuration not stated) | 4.11% (inactive)
COC(=O)c1ccc(OC)c(Cn2c(=O)n(Cc3ccccc3)c(=O)c3c2c2cc(OC)ccc2n3C)c1 | 7.51% (inactive)
Cc1ccc(NC(=O)c2oc3ccc(S(=O)(=O)N4CCCCC4)cc3c2C)cc1Cl | -4.09% (inactive)
O=C(CCc1ccc(S(=O)(=O)N2CCOCC2)cc1)Nc1ccc2ccccc2c1 | -9.83% (inactive)
Cc1ccc(Nc2ccc3cc(S(=O)(=O)N4CCCCC4)ccc3n2)cc1F | -90.2% (active)
O=C(NC1(C(F)(F)F)NC(=O)N(Cc2cccnc2)C1=O)c1ccccc1Cl (configuration not stated) | -16% (inactive)
Cc1ccc(NC(=O)c2nc(S(=O)(=O)Cc3cccc(C)c3)ncc2Cl)cc1 | -94.3% (active)
Cc1ccccc1CN1CCC(CNC(=O)c2c(C)oc3ncnc(N4CCCCC4)c23)CC1 | -4.04% (inactive)
CCC1(C)Cc2c(sc3[nH]c(=S)n(Cc4ccccc4)c(=O)c23)CO1 (configuration not stated) | -69.4% (active)
CCOc1ccc(-c2cc3nc(C4CCN(C(=O)OC(C)(C)C)CC4)c(C(=O)Nc4cccc(CC)c4)cn3n2)cc1 | -18.2% (inactive)
COc1ccc(-n2c(SC)nc3sc4c(c3c2=O)CCN(C(C)=O)C4)cc1 | 24.9% (inactive)
COC(=O)/C(=C1\Oc2ccc(C(C)(C)C)cc2S1)C(F)(F)F | -66.8% (active)
O=C1COCc2ccc(-c3cc4ccccc4o3)cc2N1CC1CC1 | -2.65% (inactive)
CCCCNC(=O)c1nc2cc(C)c(C)cc2nc1-c1ccc(OC)cc1 | 9.19% (inactive)
COc1ccc(CCNC(=O)CC2SC(=Nc3cc(C)cc(C)c3)NC2=O)cc1OC (configuration not stated) | 37.9% (inactive)
Cn1c(/C(C#N)=C2/CCCCCN2)nc2ccccc21 | -40% (inactive)
COCC(C)NS(=O)(=O)c1ccc(N2CCCCS2(=O)=O)cc1 (configuration not stated) | -11.3% (inactive)
O=C(CSc1nnc(Cn2cnc3ccccc32)o1)c1ccccc1 | -35.1% (inactive)
CCc1ccc(N(CC)c2ncnc3nc[nH]c23)cc1 | -84.7% (active)
CC1=C(C(=O)OC(C)(C)C)C(c2ccc(Br)cc2)NC(=O)N1CCCC(=O)O (configuration not stated) | -18.5% (inactive)

Structure (SMILES) | activity change, negative = inhibition
COC(=O)Cn1cnc2scc(-c3ccc(C)c(C)c3)c2c1=O | -22.1% (inactive)
COCCN(C(=O)CCC(=O)Nc1nccs1)C(C(=O)NC(C)(C)C)c1ccc(Cl)cc1 (configuration not stated) | -6.27% (inactive)
CCOc1cc2[nH]c(=S)n(CCN3CCCCC3C)c(=O)c2cc1OCC (configuration not stated) | 0.001% (inactive)
O=C(NN1C(=O)C2CCCCC2C1=O)c1ccco1 (configuration not stated) | 3.07% (inactive)
COc1ccc(CN2C(=O)CN=C2Nc2ccc(C)cc2C)cc1 | 1.11% (inactive)
O=S(=O)(c1ccc(Br)cc1)c1nnn2c1nc(NC1CCCCCC1)c1sccc12 | -2.26% (inactive)
CC1CCCC(NC(=O)COC(=O)[C@@H]2CC(O)CN2S(=O)(=O)c2ccc3c(c2)OCCO3)C1C (some centres not stated) | 10.5% (inactive)
COc1ccc(OC)c(NC(=O)CSC2=Nc3ccccc3C3=NC(CC(=O)NCc4ccc(F)cc4)C(=O)N23)c1 (configuration not stated) | -67.3% (active)
CCc1ccc(CNC(=O)C2CCN(c3nn4cc(-c5ccc(F)cc5)nc4s3)CC2)cc1 | 0% (inactive)
CCNS(=O)(=O)c1ccc(CCC(=O)N2CCN(c3cc(Cl)ccc3C)CC2)cc1 | -68.5% (active)
O=C(NCCS(=O)(=O)N1CCN(c2ccc(F)cc2)CC1)c1ccccc1Br | 20.8% (inactive)
CCOC(=O)c1c(NC(=O)Cc2coc3ccc(CC)cc23)sc2c1CCC2 | 1.55% (inactive)
COc1ccc(S(=O)(=O)N2CCOCC2)cc1NC(=O)CSc1nnc(NC2CC2)s1 | 18.1% (inactive)
CCOc1ccc(-c2nonc2NC(=O)c2oc3ccc(CC)cc3c2C)cc1 | 29.2% (inactive)
COc1ccc(Cl)cc1NC(=O)Cn1c(=O)c2ccccc2n2nncc12 | 11.9% (inactive)
Cc1ccc(/C=C/C(=O)Nc2ccc([N+](=O)[O-])c(NC(=O)/C=C/c3ccc(C)o3)c2)o1 | -77% (active)
CC(=O)c1sc(N2C(=O)c3oc4ccccc4c(=O)c3C2c2ccc(C)cc2)nc1C (configuration not stated) | 24.4% (inactive)
COc1cccc(NC(=O)c2csnn2)c1 | 24.9% (inactive)
O=S(=O)(c1ccc(F)cc1)N1CCN=C1SCc1cccc(F)c1 | -18.5% (inactive)
CCc1nnc(NC(=O)CSc2nnc(COc3ccc(C#N)cc3)n2-c2ccccc2)s1 | 42.5% (inactive)
Cc1ccc(NC(=O)c2ccc3[nH]c(C)cc(=O)c3c2)c(C)c1 | -8.34% (inactive)
CCC(CC)c1nn2cc(-c3ccccc3)nc2s1 | -21.9% (inactive)

Structure (SMILES) | activity change, negative = inhibition
Cc1cc(NC(=O)c2ccc(-c3ccc(Cl)cc3)o2)cc(-c2nc3ncccc3o2)c1O | 5.53% (inactive)
O=C(C1CCN(Cc2ccc(Cl)cc2)CC1)N1CCN(Cc2ccc3c(c2)OCO3)CC1 | -63% (active)
Cc1ccc(OCC(=O)c2cc(C)n(Cc3ccco3)c2C)c([N+](=O)[O-])n1 | -78.9% (active)
COC(=O)C[C@H]1C=C[C@H](NC(=O)c2ccc(F)cc2)[C@@H](CO)O1 | 21.6% (inactive)
O=C(OC1CCCCC1=O)c1cccc(S(=O)(=O)NCc2ccccc2)c1 (configuration not stated) | -28.2% (inactive)
CCCCCCn1nnc2sc(-c3ccccc3)cc2c1=O | 15.8% (inactive)
CC1=C(C(=O)N(C)C)CC(CC(=O)NCCc2ccccn2)C(=O)N1CCC1=CCCCC1 (configuration not stated) | 8.56% (inactive)
COc1ccc2c(CC(=O)N3CCc4cc(OC)c(OC)cc4C3)coc2c1 | -13.1% (inactive)
CCCNC(=O)N1CCC2(CC1)CN(C(=O)CN1CCOCC1)[C@H](CO)c1[nH]c3cc(OC)ccc3c12 | 0.475% (inactive)
CCOC(=O)c1c(NC(=O)c2cc(CC)on2)sc(C(C)=O)c1C | 0.462% (inactive)
Nc1ncnc(Nc2cccc(Cl)c2Cl)n1 | 8.97% (inactive)
Cc1ccc2cc(CCNC(=O)c3ccc4c(c3)OCO4)c(=O)[nH]c2c1 | -60.5% (active)
O=C(Oc1cccc(C(=S)N2CCOCC2)c1)c1cccc(Cl)c1 | -4.94% (inactive)
Cc1ccc(S(=O)(=O)N2CCC(C(=O)Nc3cc(C)ccc3C)CC2)cc1 | 10.8% (inactive)
CC(NC(=O)COc1cccnc1[N+](=O)[O-])c1ccc(Cl)cc1Cl (configuration not stated) | -23.4% (inactive)
O=c1c2ccccc2nc2n1C(CSCc1cccc(C(F)(F)F)c1)CS2 (configuration not stated) | -67.5% (active)
Clc1ccc(CSc2nncn3c2cc2occc23)cc1 | -20.2% (inactive)
CC(C)C(OC(=O)c1cccs1)C(=O)NC1CCCCC1 (configuration not stated) | 55.6% (inactive)
COc1ccc(-c2n[nH]c3c2CN(C(=O)c2ccc(F)cc2)CC3)cc1 | 0% (inactive)
CCOc1ccc(NC(=O)Cn2c(C)ccc(C#N)c2=O)cc1 | -3.22% (inactive)
CCCC12CN3CC(C)(CN(C1)C3c1ccccc1Cl)C2=O (configuration not stated) | 1.49% (inactive)
CCOc1ccccc1NC(=O)CSc1ncc(S(=O)(=O)c2ccc(C(C)(C)C)cc2)c(=O)[nH]1 | -2.52% (inactive)

Structure (SMILES) | activity change, negative = inhibition
Cc1cccc(C)c1NC(=O)CNC(=O)c1ccc(N2CCOCC2)c([N+](=O)[O-])c1 | 25.4% (inactive)
Cc1ccccc1Nc1c([N+](=O)[O-])ccc2nonc12 | -2.44% (inactive)
COc1ccc(CNC(=O)/C(C#N)=C/c2cccc(OC)c2OC)cc1 | -83.6% (active)
Cc1cccc(N=C2NC(=O)/C(=C/c3cn(C)c4ccccc34)S2)c1 | -80% (active)
COc1ccc(OCC(=O)Nc2cccc(C(=O)OCc3cc(=O)n4nc(C)sc4n3)c2)cc1 | 47.5% (inactive)
CCOc1ccc(N(CC)S(=O)(=O)N2CCCC(C(=O)NCc3ccc(Cl)cc3)C2)cc1 (configuration not stated) | -15.9% (inactive)
COc1ccc2cc(CNc3ccc(OC)c(OC)c3)c(=O)n(CC(=O)Nc3ccccc3F)c2c1 | 9.9% (inactive)
CN(C)C1=NC[C@H](Cc2ccccc2)N1CCc1ccc(F)cc1 | -5.86% (inactive)
Cc1cc(C)nc(-n2nc(C)cc2NC(=O)c2ccc(F)cc2F)n1 | -89.4% (active)
NS(=O)(=O)c1ccc(CCNC(=O)CCCCCn2c(=O)[nH]c3ccccc3c2=O)cc1 | 34% (inactive)
COc1ccc(CCNC(=O)c2ccc3c(c2)nc(C)n3-c2ccc(Br)cc2)cc1OC | -16.1% (inactive)
CCOc1ccc(N2CC(c3nc4ccccc4n3CCOc3ccc(OC)cc3)CC2=O)cc1 (configuration not stated) | 23.3% (inactive)
Cc1cccc(NC(c2cccc(F)c2)c2ccc3ccc(C)nc3c2O)n1 (configuration not stated) | 84.7% (inactive)
O=C(CN1C2CCC1CC(NC(=O)C1CC1)C2)NCc1ccccc1 (configuration not stated) | 18.9% (inactive)
O=C(CCc1ccccc1)NCc1ccc2c(c1)CCN2C(=O)c1ccccc1 | -7.19% (inactive)
Cc1ccc(N2CC(C(=O)Nc3cc(Cl)ccc3-n3cncn3)CC2=O)cc1 (configuration not stated) | 4.52% (inactive)
C=C(C)C(=O)O[C@H]1C/C(C)=C\C(=O)/C=C(\C)[C@H](O)[C@@H]2OC(=O)C(=C)[C@@H]21 | -98.8% (active)
CCOc1ccc(-c2cn(S(=O)(=O)c3cccc4nsnc34)nc2N)cc1 | -29.7% (inactive)
COc1ccc(C)cc1Nc1n[n+](-c2ccccc2)c(-c2cccc(Cl)c2Cl)s1 | 8% (inactive)
COC(=O)c1nn(-c2cccc(Cl)c2)ccc1=O | -24.4% (inactive)
CN(c1ccccc1)S(=O)(=O)c1cc(C(=O)OCC(=O)N2CCN(C(=O)c3ccco3)CC2)ccc1Cl | -12% (inactive)
